Test results reported in the supplement of paper PMC6992640.
± gives the standard deviation of the averaged measurements.

Legend:
Assay in all cases: cell viability (% of vehicle); higher = less cytotoxic
Conditions in all cases: 10 µM; 72 h
HCI01 = test system: HCI01 (cells of a triple-negative basal-like breast cancer xenograft)
HCI03 = test system: HCI03 (cells of an ER-positive luminal breast cancer xenograft)
HCI09 = test system: HCI09 (cells of a triple-negative luminal androgen receptor type breast cancer xenograft)
HCI11 = test system: HCI11 (cells of an ER-positive luminal breast cancer xenograft)
HCI13 = test system: HCI13 (cells of an ER-positive luminal breast cancer xenograft)
HCI16 = test system: HCI16 (cells of a triple-negative basal-like breast cancer xenograft)
UCD52 = test system: UCD52 (cells of a triple-negative basal-like breast cancer xenograft)
WHIM2 = test system: WHIM2 (cells of a triple-negative basal-like breast cancer xenograft)
WHIM30 = test system: WHIM30 (cells of a triple-negative basal-like breast cancer xenograft)
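Also: PDX cells carrying CMV promoter-driven luciferase, viability read as total photon flux per second by IVIS imaging following D-luciferin, vehicle control 0.1% DMSO.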

SMILES	cell viability (HCI01)	cell viability (HCI03)	cell viability (HCI09)	cell viability (HCI11)	cell viability (HCI13)	cell viability (HCI16)	cell viability (UCD52)	cell viability (WHIM2)	cell viability (WHIM30)
CC1(O)CC(c2nc(-c3ccc4ccc(-c5ccccc5)nc4c3)c3c(N)nccn23)C1 (centres undefined) [Linsitinib]	112 ± 1.2	109	73.3 ± 39	76.3	38.6 ± 4	127	71.6 ± 2.8	102 ± 11	126 ± 12
CCCCOc1ccc(C(=O)CCN2CCCCC2)cc1.Cl [Dyclonine HCl]	91.4 ± 36	110	98.2 ± 18	110	60.5 ± 2.6	88.6	90.6 ± 12	40 ± 16	129 ± 30
NC(N)=NS(=O)(=O)c1ccc(N)cc1 [Sulfaguanidine]	99.8 ± 16	135	88.6 ± 12	86.1	108 ± 7.2	135	85.4 ± 6.9	116 ± 6.5	118 ± 2.4
CN1CCN2c3ccccc3Cc3ccccc3C2C1.Cl (centres undefined) [Mianserin HCl]	124 ± 24	98.3	89.4 ± 4.5	95.9	90 ± 21	92.4	74.3 ± 4.9	73.1 ± 24	109 ± 3.4
N#CC(c1ccc(Cl)cc1)c1c(Cl)cc(-n2ncc(=O)[nH]c2=O)cc1Cl (centres undefined) [Diclazuril]	98.7 ± 32	119	64 ± 57	95.3	59.1 ± 10	123	96.3 ± 31	115 ± 19	161 ± 11
CCC1OC(=O)C(C)C(OC2CC(C)(OC)C(O)C(C)O2)C(C)C(OC2OC(C)CC(N(C)C)C2O)C(C)(O)CC(C)CN(C)C(C)C(O)C1(C)O.O.O (centres undefined) [Azithromycin Dihydrate]	110 ± 9	114	101 ± 10	112	144 ± 5	104	85.4 ± 1.5	102 ± 2.7	89 ± 1.7
Cl.O=C(c1ccc(OCCN2CCCCC2)cc1)c1c(-c2ccc(O)cc2)sc2cc(O)ccc12 [Raloxifene HCl]	163 ± 35	71.2	33.7 ± 1.3	116	50.8 ± 3	182	80.5 ± 3.9	44 ± 7.1	156.6 ± 1.1
O=C(O)C=CC(=O)O.OCCOCCN1CCN(C2=Nc3ccccc3Sc3ccccc32)CC1.OCCOCCN1CCN(C2=Nc3ccccc3Sc3ccccc32)CC1 [Quetiapine Fumarate]	186 ± 14	91.6	81.6 ± 5.6	123	83 ± 0.84	163	78.8 ± 2	128 ± 7	154 ± 6.5
COc1cc(NS(=O)(=O)c2ccc(N)cc2)nc(OC)n1 [Sulfadimethoxine]	91.8 ± 17	155	103 ± 14	103	116 ± 1.2	118	112 ± 5.2	86.1 ± 9.4	172 ± 27
CNS(=O)(=O)CCc1ccc2[nH]cc(C3CCN(C)CC3)c2c1.Cl [Naratriptan]	102 ± 13	127	96.7 ± 4.1	72.5	86.22 ± 0.42	105	103 ± 1.1	91.5 ± 8	109 ± 7.3
O=C([O-])c1ccccc1O.[Na+] [Sodium salicylate]	96.1 ± 24	121	100 ± 7.2	91.4	107 ± 12	124	85.6 ± 3.5	89.1 ± 15	94.4 ± 3.4
Nc1nc(CC(=O)Nc2ccc(CCNCC(O)c3ccccc3)cc2)cs1 (centres undefined) [Mirabegron (YM178)]	127 ± 6.3	109	136 ± 51	107	140 ± 13	137	82.2 ± 9.6	97 ± 19	132 ± 4.2
NC(=O)N1c2ccccc2CC(=O)c2ccccc21 [Oxcarbazepine]	91.5 ± 16	133	107 ± 16	98.9	104 ± 15	124	99.59 ± 0.42	91.2 ± 2.1	159 ± 3.8
COC(=O)C1C2CC3c4[nH]c5cc(OC)ccc5c4CCN3CC2CC(OC(=O)c2cc(OC)c(OC)c(OC)c2)C1OC.Cl (centres undefined) [Reserpine hydrochloride]	109 ± 8.9	114	66.7 ± 3.4	97.6	124 ± 17	87.9	79.9 ± 1.5	92.6 ± 19	78.4 ± 6.3
CCCNC(=O)NS(=O)(=O)c1ccc(Cl)cc1 [Chlorpropamide]	121 ± 28	113	73.9 ± 18	82.9	81.8 ± 25	105	92.5 ± 5.9	99.5 ± 14	104 ± 4.6
CCCCC(=O)OC1CCC2C3CCc4cc(O)ccc4C3CCC12C (centres undefined) [Estradiol valerate]	157 ± 47	122	98.1 ± 4.8	91.3	182 ± 36	137	90.6 ± 7.6	88.9 ± 8.9	134 ± 9.2
CC(C)(C)NCC(O)c1ccc(O)c(CO)c1.O=S(=O)(O)O (centres undefined) [Salbutamol Sulfate]	103 ± 5.9	104	97.4 ± 19	90.5	106 ± 21	104	85.4 ± 4.9	92.9 ± 19	114 ± 6.2
Cc1cccn2c(=O)c(-c3nnn[n-]3)cnc12.[K+] [Pemirolast potassium]	97.99 ± 0.96	98.7	84 ± 3.5	90.1	97.8 ± 29	108	92.2 ± 1.2	113 ± 7.9	93.4 ± 17

SMILES	cell viability (HCI01)	cell viability (HCI03)	cell viability (HCI09)	cell viability (HCI11)	cell viability (HCI13)	cell viability (HCI16)	cell viability (UCD52)	cell viability (WHIM2)	cell viability (WHIM30)
CC(CCC(=O)O)C1CCC2C3C(O)CC4CC(O)CCC4(C)C3CC(O)C12C (centres undefined) [Cholic acid]	96 ± 8.2	142	89.6 ± 7.1	87.2	109 ± 9.5	98.7	101.2 ± 0.7	96.7 ± 11	99.9 ± 11
CCOC(=O)C(CCc1ccccc1)NC(C)C(=O)N1CCCC1C(=O)O.O=C(O)C=CC(=O)O (centres undefined) [Enalapril Maleate]	128 ± 31	126	101 ± 2.9	72.3	102 ± 8.6	120	120 ± 4.4	116 ± 15	104 ± 3
O=C(O)CCNC(=O)c1ccccc1 [Betamipron]	121 ± 22	105	87.5 ± 28	98.2	69.8 ± 10	98.9	99.9 ± 9.4	101 ± 11	108 ± 4.5
C=CC1=C(C(=O)O)N2C(=O)C(NC(=O)C(=NO)c3csc(N)n3)C2SC1 (centres undefined) [Cefdinir]	96.2 ± 11	138	107 ± 6.3	120	130 ± 4.8	121	96.6 ± 12	98.1 ± 22	114 ± 8
Cl.O=C(O)C=Cc1ccc(Cn2ccnc2)cc1 [Ozagrel HCl]	72.6 ± 40	135	100 ± 10	99.5	126 ± 10	122	87.7 ± 1.4	93.3 ± 30	140 ± 2.3
C#CCNC1CCc2ccccc21.CS(=O)(=O)O (centres undefined) [Rasagiline Mesylate]	157 ± 6	117	117 ± 8.5	127	126 ± 4.8	141	107 ± 8.4	114 ± 6.4	139 ± 16
Nc1nc(=O)c2c(CCc3ccc(C(=O)NC(CCC(=O)[O-])C(=O)[O-])cc3)c[nH]c2[nH]1.[Na+].[Na+] (centres undefined) [Pemetrexed]	94.1 ± 3.5	102	88.7 ± 10	92.9	105 ± 5.3	105	93.4 ± 13	95.2 ± 9.6	130 ± 10
C=C1CCC(O)CC1=CC=C1CCCC2(C)C1CCC2C(C)C=CC(C)C(C)C (centres undefined) [Vitamin D2 (Ergocalciferol)]	118 ± 26	101	61.9 ± 14	95.2	58.8 ± 16	77.9	65.5 ± 2.4	40.7 ± 13	89.1 ± 10
O=C(C1CCCCC1)N1CC(=O)N2CCc3ccccc3C2C1 (centres undefined) [Praziquantel]	99.2 ± 15	132	94.6 ± 5.6	93.1	134 ± 17	112	96.7 ± 4.2	94 ± 20	114 ± 7.9
[I-].[K+] [Potassium Iodide]	98.5 ± 37	134	97 ± 8.2	97.4	169 ± 3.2	127	102 ± 6.1	82 ± 5.4	121 ± 7.5
CN(C)CC(c1ccc(O)cc1)C1(O)CCCCC1.O.O=C(O)CCC(=O)O (centres undefined) [Desvenlafaxine Succinate]	91 ± 6.9	153	107 ± 13	92.6	110 ± 9.4	129	92.4 ± 9.8	105 ± 10	133 ± 2.2
Cn1c(=O)c2c(ncn2CC(O)CO)n(C)c1=O (centres undefined) [Dyphylline]	98.4 ± 7.5	122	98 ± 15	114	117 ± 14	85.9	90.2 ± 3.7	104 ± 1.1	119 ± 24
CC(NC(=O)C(O)C(C)C)C(=O)NC1C(=O)N(C)CCc2ccccc21 (centres undefined)	144 ± 28	106	71.2 ± 7.3	119	102 ± 21	180	81 ± 20	69.98 ± 0.17	184 ± 11
CCOC(=O)C1OC1C(=O)NC(CC(C)C)C(=O)NCCC(C)C (centres undefined)	108 ± 6.8	118	97.6 ± 1.9	91.9	165 ± 7.1	70.3	97.4 ± 3.2	105 ± 38	99.6 ± 12
Cn1cnc([N+](=O)[O-])c1Sc1ncnc2nc[nH]c12 [Azathioprine]	98.2 ± 32	119	106 ± 26	87	65 ± 8.7	151	129 ± 18	71.1 ± 10	110 ± 8.8
CC1CCc2c(N3CCC(O)CC3)c(F)cc3c(=O)c(C(=O)O)cn1c23 (centres undefined) [Nadifloxacin]	83.8 ± 17	122	79 ± 2.1	93.8	103 ± 3.5	120	77.6 ± 6.6	74.2 ± 3.4	122 ± 6.2
O=C(O)COCCN1CCN(C(c2ccccc2)c2ccc(Cl)cc2)CC1 (centres undefined) [Cetirizine]	108 ± 5.1	95.2	97.2 ± 2.1	93.5	108 ± 2.5	74.6	92.6 ± 3.8	94.8 ± 4.7	128 ± 9.9
CC(=O)Nc1ncc([N+](=O)[O-])s1 [Nithiamide]	112 ± 16	159	106 ± 6.2	105	67.5 ± 5.2	133	109 ± 6.1	117 ± 13	91.3 ± 2
